For eight compounds, growth results are on record in PubChem BioAssay (NCI).

Molecules are shown by their SMILES. About 83,000 compounds went through this panel and 20% of them were active in at least one assay; those are over-represented in the sample as a whole.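 Cell lines were cultured in 96-well plates, exposed to a single compound concentration, and assessed for percent growth 48 hours later.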 Values without a mark were called inactive. Active and inactive are the calls of the source. The calls were made as follows: active = growth percent below 10; inactive = the rest.

Common to all, as to assay: NCI-60 one-dose screen, 48 h (100 = growth as untreated, 0 = no growth, -100 = all killed)
Conditions in all cases: 10 µM

The test system of test [1] is RPMI-8226 leukemia.
The test system of test [2] is OVCAR-8 ovarian.
Test [3] has as its system OVCAR-5 ovarian.
For test [4], the system named is OVCAR-4 ovarian.
For test [5], the system named is SK-OV-3 ovarian.
Test [6] deals with IGROV1 ovarian.
Test [7] relates to OVCAR-3 ovarian.
The test system of test [8] is HS 578T breast.
For test [9], the system named is NCI/ADR-RES ovarian.
Test [10] deals with T-47D breast.
Test [11] relates to BT-549 breast.
Test [12] concerns MDA-MB-435 melanoma.
Test [13] relates to SW-620 colon.
In test [14] the test system is MCF7 breast.
Test [15] deals with HCT-116 colon.
In test [16] the test system is HCC-2998 colon.
Test [17] deals with KM12 colon.
Test [18] has as its system MDA-MB-468 breast.

In the case of `COC[C@@H](CC(C)C)N=C1NC(=O)/C(=C/c2ccc3ncoc3c2)N1`, the growth was 0.955% (active) in test [1]; 12.4% in [2]; -11.6% (active) in test [3]; 53.7% in test [4]; -40.8% (active) in [5]; 7.9% (active) in test [6]. In addition, the growth in test [7] was -26.3% (active); in [8], 25.9%; in [9], 20.3%; in test [10], -4.84% (active); in test [11], 2.39% (active); in test [12], 17.3%. Further, the growth in test [13] is 0.318% (active); in test [14] it was 1.91% (active); in [15], 22.8%; in [16] it was 36.7%; in test [17] it was 16.4%; in test [18] it was -31.1% (active).
On to `O=C1CCC(N2Cc3c(C#CCCCNC(=O)c4ccc(NC(=O)[C@@H]5NC6(CCCCC6)[C@@]6(C(=O)Nc7cc(Cl)ccc76)[C@H]5c5cccc(Cl)c5F)cc4)cccc3C2=O)C(=O)N1` (some centres undefined), for which the growth in test [1] is 43.7%; in [2], 69%; in test [3] it was 76.6%; in test [4], 56.5%; in [5] it was 74.2%; in test [6], 11.7%. The growth was 72.3% in test [7]; 46.2% in test [8]; 85.7% in [9]; 38.4% in test [10]; 32.5% in test [11]; 61.6% in test [12]. Also, the growth was 84.7% in test [13]; 5.5% (active) in [14]; 12.6% in [15]; 58.6% in test [16]; 49.2% in [17]; 39.3% in [18].
Regarding `CC(=O)NCC1=C(C)C=C2C(=O)[C@](C)(O)C3(CC3)C(C)=C21`, the growth is 82.7% in test [1]; -63.6% (active) in [2]; -28.8% (active) in test [3]; -53% (active) in test [4]; -58.5% (active) in test [5]; -39.3% (active) in [6]. For the same compound, the growth in test [7] is -19.9% (active); in [8], -37.4% (active); in [9], -46.1% (active); in [10] it was -11.8% (active); in test [11], -46.5% (active); in test [12] it was -80% (active). The growth in [13] was 70.1%; in test [14], 3.29% (active); in test [15] it was -45.1% (active); in test [16], -79.4% (active); in test [17], -5.71% (active); in test [18], -79.7% (active).
For `O=S(=O)(c1ccc(Cl)cc1)c1nc(-c2ccccc2)oc1S(=O)(=O)c1ccc(Cl)cc1`, the growth in test [1] is 36.3%; in test [2], 81.5%; in test [3] it was 101%; in test [4] it was 92.8%; in [5], 94%; in test [6], 91.7%. The growth in [7] is 89.1%; in [8], 87.4%; in test [9], 81.2%; in test [10] it was 78.8%; in test [11] it was 142%; in [12], 82.3%. Also, the growth in test [13] was 46.8%; in test [14] it was 36.3%; in test [15], 58.9%; in [16] it was 95.8%; in test [17], 93.2%; in test [18], 76%.
In the case of `O=C1Nc2ccc(Cl)cc2/C1=C/c1cccc(OCc2ccccn2)c1`, the growth in test [1] is -45.3% (active); in test [2] it was -42.6% (active); in test [3], -45.2% (active); in [4], 4.17% (active); in test [5] it was 4.02% (active); in [6], 0.125% (active). Also, the growth in test [7] was -35.8% (active); in test [8], -1.17% (active); in [9] it was -23.8% (active); in test [10] it was -2.11% (active); in test [11], -7.83% (active); in test [12], -39.2% (active). Besides, the growth in test [13] was -38% (active); in [14], -0.24% (active); in [15] it was -98.3% (active); in test [16] it was -73.2% (active); in test [17], -32.3% (active); in [18] it was -30% (active).
Consider `CNCc1cccc2c1OCCCCCC[C@@](C)(O)CC1(CC1)S(=O)(=O)c1ccc(cc1)-c1cnc(N)c(n1)C(=O)N2`, for which the growth in test [1] is -31.3% (active); in test [2], -65.5% (active); in test [3], -89.7% (active); in test [4], -76.9% (active); in [5], -87.9% (active); in [6], -91.2% (active). The growth in test [7] is -91.1% (active); in test [8], -40.5% (active); in test [9] it was -92.1% (active); in test [10] it was 33.7%; in test [11] it was -75.2% (active); in test [12], -95.2% (active). For the same compound, the growth in test [13] is -84.6% (active); in [14], -90% (active); in [15], 0.182% (active); in test [16], -100% (active); in test [17] it was -68.7% (active); in test [18], -98% (active).
With `COC(=O)CC1CC1C1Cc2c(nc(N(C)S(C)(=O)=O)nc2C(C)C)-c2ccc(F)cc21` (centres undefined), the growth was 46% in test [1]; 80.6% in [2]; 90% in [3]; 82.3% in test [4]; 106% in [5]; 81.4% in test [6]. Besides, the growth is 97.5% in test [7]; 84.6% in [8]; 71.8% in test [9]; 63.8% in [10]; 64.8% in test [11]; 87.2% in test [12]. Further, the growth in test [13] is 66%; in test [14], 67.1%; in [15], 44.4%; in [16], 101%; in test [17], 76.2%; in [18], 74.9%.
For the compound `COc1cccc(-c2nn(-c3ccccc3)cc2-c2ccnc(NCCCNC(=O)Nc3ccc(F)cc3)c2)c1`, the growth in test [1] is -27.4% (active); in [2], 11.1%; in test [3] it was 27.1%; in test [4], 22.8%; in test [5], 3.71% (active); in [6], 15.8%. Further, the growth is 28.4% in test [7]; -3.48% (active) in test [8]; -35.6% (active) in [9]; 4.77% (active) in [10]; -20.6% (active) in [11]; -59% (active) in [12]. Moreover, the growth was 14.5% in test [13]; -15.5% (active) in test [14]; 6.26% (active) in [15]; -25.1% (active) in [16]; 5.44% (active) in [17]; -54.7% (active) in test [18].
